# Test results from PubChem BioAssay (NCI).
# About 83,000 compounds went through this panel and 20% of them were active in at least one assay; those are over-represented in the sample as a whole.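 Note: values are percent growth. 100 is the growth of untreated cells, values between 100 and 0 indicate rising inhibition; between -100 and 0 indicates cell death.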 A number with no mark means an inactive call. Activity calls are given as the source filed them. Rule for the calls: active = growth percent below 10; inactive = the rest.
# Tested on: EKVX NSCLC
# Test: NCI-60 one-dose screen, 48 h (100 = growth as untreated, 0 = no growth, -100 = all killed)
# Conditions: 10 µM unless noted
row,SMILES,growth
1,Cc1ccc2c(C(C[N+](=O)[O-])c3ccccc3)c(-c3ccccc3)[nH]c2c1 (stereo unspecified),42.3% [9.5 µM]
2,O=C1c2cccc3cccc(c23)C(=O)N1CCCCCN1CCN(CCCCCOc2ccc(-c3nc4ccc(N5CCOCC5)cc4[nH]3)cc2)CC1,105%
3,COc1ccc(/C=C(\C#N)C(=O)Nc2cccc(Nc3nc(SC)nc(-c4cccc([N+](=O)[O-])c4)c3C#N)c2)cc1OC,88.2%
4,O=C1Nc2ccc(Br)cc2C12Oc1ccccc1C1CC(c3ccc(F)cc3)=NN12 (stereo unspecified),85.5%
5,CSc1nc(-c2cccc(NC(=O)CCl)c2)c(C#N)c(=O)n1C,70.8%
6,Oc1cccc2ccc(N/N=C/c3cc(CN4CCOCC4)c(O)c4ncccc34)nc12,23.4%
7,CC(C)(C)c1cc(C(C)(C)C)cc(S(=O)(=O)Nc2cc3ccccc3cc2C(=O)NCCN)c1,89.5%
8,COc1ccc(/C=C/c2nc3ccccc3nc2/C=C/c2ccc(OC)cc2)cc1,96.2%
9,COc1cc(/C=C/c2cc(/C=C/c3ccc(O)c(OC)c3)n(-c3c(Cl)cccc3Cl)c(=O)n2)ccc1O,41.4%
10,Cc1cc(C)nc(SC2=C(Nc3cc(Cl)ccc3O)C(=O)N(Cc3ccccc3)C2=O)n1,83.9% [30 µM]
11,CC(C)(C)CC(C)(C)c1ccc(OCCOCC[N+](C)(C)Cc2ccccc2)cc1,22.3%
12,O=C(NCCN1CCOCC1)Nc1ccc(-c2cc3c(Nc4ccc(Oc5cccc(C(F)(F)F)c5)c(Cl)c4)ncnc3s2)cc1,20.8%
13,NNCCc1ccc(NC(=O)CCCc2ccc(/C=C/C(=O)NO)cc2)cc1,69.2%
14,COc1ccc(C2CC(c3ccc(Cl)cc3)=NN2/C=C2\SC(=S)N(NC(=O)Cc3ccccc3Nc3c(Cl)cccc3Cl)C2=O)cc1 (stereo unspecified),62.2%
15,CCCSc1ccc2nc(NC(=O)OC)[nH]c2c1,58.2%
16,CCCN1CCN(c2ccc3nc(-c4ccc5nc(-c6ccc(OCC)cc6)[nH]c5c4)[nH]c3c2)CC1,59.1%
17,CCn1c(O)c(/C=N/NC(=O)C(C)c2ccc(CC(C)C)cc2)sc1=S (stereo unspecified),41.1%
18,CN1CCN(CCCOc2cccc3nc(Nc4cc(Cl)cc(Cl)c4)ccc23)CC1,26.6%
19,O=C(CCN1C(=O)/C(=C/c2ccc(Cl)cc2)SC1=S)NCCCN1CCOCC1,90.9%

row,SMILES,growth
1,c1ccc(Cn2cc(-c3nc4ccccc4s3)c3cccnc32)cc1,80.5%
2,O=C1c2cccc3cccc(c23)C(=O)N1CCCCN1CCN(CCCCOc2ccc(-c3nc4ccc(N5CCOCC5)cc4[nH]3)cc2)CC1,91.7%
3,COc1cc(C2CC(=O)c3ccccc3N2)cc(OC)c1OC (stereo unspecified),103%
4,O=C1c2cc3c(cc2-c2c1c1ccc(F)cc1c(=O)n2C[C@H](O)[C@H](O)[C@H](O)CO)OCO3,5.59% (active)
5,Cc1[nH]c(-c2ccc3cc[nH]c3c2)c2c1C(=O)CCCC2,47.8%
6,O=C(O)c1c(=O)cccc2ssc12,11%
7,O=C1c2cc3c(cc2-c2c1c1ccc(Cl)cc1c(=O)n2CCCN1CCOCC1)OCO3,93.8%
8,Cn1cc(-c2nonc2-c2c[nH]c3ccccc23)c2cccnc21,49.7%
9,CCCCN(CCCC)CCCn1c(-c2ccccc2)ccc1-c1ccccc1,49.6%
10,CC1=CC(=NN=c2cc(C)n([O-])c(C)c2)C=C(C)[N+]1=O,110%
11,CN(C)S(=O)(=O)c1ccc(S(=O)(=O)Nc2cccc(Cl)c2N2CCCCC2)cc1,68.2%
12,Cc1cn2c(/C=C3/C(=O)Nc4c3ccc3ccccc43)c(C(F)(F)F)nc2s1,44.4%
13,Oc1cccc(-c2nc(N3CCOCC3)c3c4c(sc3n2)CCCC4)c1,34.4%
14,COc1ccc(S(=O)(=O)N2CCCCC2)cc1NC(=O)c1[nH]c(C)c2c1CCCCC2=O,33.9%
15,Cc1cc(C)nc(SC2=C(Nc3cccc(Cl)c3)C(=O)N(Cc3ccccc3)C2=O)n1,56% [30 µM]
16,C#Cc1cccc(NC(=O)c2ccccc2NC(=O)CCl)c1,94.1% [8.25 µM]
17,C=C(C)[C@@H]1CC[C@]2(C(=O)OC)CC[C@]3(C)[C@H](CC[C@@H]4[C@@]5(C)C/C(=C/c6ccc(OC)cc6)C(=O)C(C)(C)[C@@H]5CC[C@]43C)[C@@H]12,84.7%
18,N#Cc1c(-c2ccc(Cl)cc2)nc(N=Nc2c(O)[nH]c3ccc(Cl)cc23)nc1N1CCOCC1,86.1%
19,CN1CCN(CCCOc2cccc3nc(Nc4ccc(Cl)c(F)c4)ccc23)CC1,61.7%

# Tested on: SN12C renal
# Test: as above
# Conditions: 10 µM unless noted
row,SMILES,growth
1,Cc1ccc2c(C(C[N+](=O)[O-])c3ccccc3)c(-c3ccccc3)[nH]c2c1 (stereo unspecified),42.2% [9.5 µM]
2,O=C1c2cccc3cccc(c23)C(=O)N1CCCCCN1CCN(CCCCCOc2ccc(-c3nc4ccc(N5CCOCC5)cc4[nH]3)cc2)CC1,108%
3,COc1ccc(/C=C(\C#N)C(=O)Nc2cccc(Nc3nc(SC)nc(-c4cccc([N+](=O)[O-])c4)c3C#N)c2)cc1OC,96.5%
4,O=C1Nc2ccc(Br)cc2C12Oc1ccccc1C1CC(c3ccc(F)cc3)=NN12 (stereo unspecified),93.3%
5,CSc1nc(-c2cccc(NC(=O)CCl)c2)c(C#N)c(=O)n1C,81%
6,Oc1cccc2ccc(N/N=C/c3cc(CN4CCOCC4)c(O)c4ncccc34)nc12,20.2%
7,CC(C)(C)c1cc(C(C)(C)C)cc(S(=O)(=O)Nc2cc3ccccc3cc2C(=O)NCCN)c1,46.6%
8,COc1ccc(/C=C/c2nc3ccccc3nc2/C=C/c2ccc(OC)cc2)cc1,101%
9,COc1cc(/C=C/c2cc(/C=C/c3ccc(O)c(OC)c3)n(-c3c(Cl)cccc3Cl)c(=O)n2)ccc1O,27.8%
10,Cc1cc(C)nc(SC2=C(Nc3cc(Cl)ccc3O)C(=O)N(Cc3ccccc3)C2=O)n1,91.6% [30 µM]
11,CC(C)(C)CC(C)(C)c1ccc(OCCOCC[N+](C)(C)Cc2ccccc2)cc1,-29.2% (active)
12,O=C(NCCN1CCOCC1)Nc1ccc(-c2cc3c(Nc4ccc(Oc5cccc(C(F)(F)F)c5)c(Cl)c4)ncnc3s2)cc1,42.9%
13,NNCCc1ccc(NC(=O)CCCc2ccc(/C=C/C(=O)NO)cc2)cc1,55.8%
14,COc1ccc(C2CC(c3ccc(Cl)cc3)=NN2/C=C2\SC(=S)N(NC(=O)Cc3ccccc3Nc3c(Cl)cccc3Cl)C2=O)cc1 (stereo unspecified),48.5%
15,CCCSc1ccc2nc(NC(=O)OC)[nH]c2c1,41.5%
16,CCCN1CCN(c2ccc3nc(-c4ccc5nc(-c6ccc(OCC)cc6)[nH]c5c4)[nH]c3c2)CC1,61.2%
17,CCn1c(O)c(/C=N/NC(=O)C(C)c2ccc(CC(C)C)cc2)sc1=S (stereo unspecified),38%
18,CN1CCN(CCCOc2cccc3nc(Nc4cc(Cl)cc(Cl)c4)ccc23)CC1,36.1%
19,O=C(CCN1C(=O)/C(=C/c2ccc(Cl)cc2)SC1=S)NCCCN1CCOCC1,98.5%

row,SMILES,growth
1,c1ccc(Cn2cc(-c3nc4ccccc4s3)c3cccnc32)cc1,94.5%
2,O=C1c2cccc3cccc(c23)C(=O)N1CCCCN1CCN(CCCCOc2ccc(-c3nc4ccc(N5CCOCC5)cc4[nH]3)cc2)CC1,94.7%
3,COc1cc(C2CC(=O)c3ccccc3N2)cc(OC)c1OC (stereo unspecified),92%
4,O=C1c2cc3c(cc2-c2c1c1ccc(F)cc1c(=O)n2C[C@H](O)[C@H](O)[C@H](O)CO)OCO3,-18% (active)
5,Cc1[nH]c(-c2ccc3cc[nH]c3c2)c2c1C(=O)CCCC2,50.8%
6,O=C(O)c1c(=O)cccc2ssc12,14.3%
7,O=C1c2cc3c(cc2-c2c1c1ccc(Cl)cc1c(=O)n2CCCN1CCOCC1)OCO3,46.3%
8,Cn1cc(-c2nonc2-c2c[nH]c3ccccc23)c2cccnc21,39.6%
9,CCCCN(CCCC)CCCn1c(-c2ccccc2)ccc1-c1ccccc1,70.7%
10,CC1=CC(=NN=c2cc(C)n([O-])c(C)c2)C=C(C)[N+]1=O,92.1%
11,CN(C)S(=O)(=O)c1ccc(S(=O)(=O)Nc2cccc(Cl)c2N2CCCCC2)cc1,83%
12,Cc1cn2c(/C=C3/C(=O)Nc4c3ccc3ccccc43)c(C(F)(F)F)nc2s1,38.2%
13,Oc1cccc(-c2nc(N3CCOCC3)c3c4c(sc3n2)CCCC4)c1,38.8%
14,COc1ccc(S(=O)(=O)N2CCCCC2)cc1NC(=O)c1[nH]c(C)c2c1CCCCC2=O,34.9%
15,Cc1cc(C)nc(SC2=C(Nc3cccc(Cl)c3)C(=O)N(Cc3ccccc3)C2=O)n1,71.9% [30 µM]
16,C#Cc1cccc(NC(=O)c2ccccc2NC(=O)CCl)c1,64.6% [8.25 µM]
17,C=C(C)[C@@H]1CC[C@]2(C(=O)OC)CC[C@]3(C)[C@H](CC[C@@H]4[C@@]5(C)C/C(=C/c6ccc(OC)cc6)C(=O)C(C)(C)[C@@H]5CC[C@]43C)[C@@H]12,84.9%
18,N#Cc1c(-c2ccc(Cl)cc2)nc(N=Nc2c(O)[nH]c3ccc(Cl)cc23)nc1N1CCOCC1,97%
19,CN1CCN(CCCOc2cccc3nc(Nc4ccc(Cl)c(F)c4)ccc23)CC1,63.7%
